Experimental data reported in PubChem BioAssay (NCATS).
Records with an inconclusive call do not appear. Where a call stands in place of a potency, no number is given. Activity calls are given as the source filed them. Calls follow the shape of the dose curve; as a rule, active = well fitted inhibition curve with a large enough effect; inconclusive = small, poorly fitted or top-dose-only effect; inactive = flat fitted curve, though single readings scatter.

Test system: TAB109
Assay: qHTS profiling for inhibitors of Plasmodium falciparum proliferation (AID 504749); also: nearly all actives have a fitted effect of over 60% in size
Settings: P. falciparum in erythrocytes, SYBR Green DNA, 72 h; series mostly up to 28.7 µM
Procedure, shortened: (§1)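 SYBR Green fluorescence of parasite DNA, read after lysis and overnight dark incubation, measured growth over 72 h in erythrocyte culture at 0.3% parasitemia and 2.5% hematocrit. Data normalised to DMSO and 0.29 uM artemisinin, with plate-drift correction.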
Potency is read from the fitted curve at half-maximal effect.

Compound | Potency
O=C(CN1CCN(Cc2ccc3c(c2)OCO3)CC1)N1c2ccccc2Sc2ccccc21 | 3.55 µM (active)
CCC(CC)(CC(=O)Nc1cccc(/C=C/c2nc(C3CCC3)cs2)c1)C(=O)O | inactive
C#C[C@]1(OC(C)=O)CC[C@H]2[C@@H]3CCC4=C/C(=N/O)CC[C@@H]4[C@H]3CC[C@@]21CC | inactive
Cc1cccc(C)c1NC(=O)CN1CCCCCC1 | inactive
CCOC(=O)Nc1ccc2c(c1)N(C(=O)CCN1CCOCC1)c1ccccc1S2 | inactive
CCc1ccc(C(=O)C(C)CN2CCCCC2)cc1 (stereo not drawn) | inactive
CC(=O)NCCCCCC(=O)O | inactive
CCOc1ccccc1OCCN[C@H](C)Cc1ccc(OC)c(S(N)(=O)=O)c1 | inactive
CCN(CC)CCOC(=O)C1(c2ccccc2)CCCC1 | inactive
Cc1ncc(CO)c(C=O)c1O | inactive
CC[N+](C)(CC)CCOC(=O)C(O)(c1ccccc1)C1CCCCC1 (stereo not drawn) | inactive
COc1cc([C@H]2Oc3cc([C@H]4Oc5cc(O)cc(O)c5C(=O)[C@@H]4O)ccc3O[C@@H]2CO)ccc1O | inactive
COc1ccc(C(=O)c2ccccc2O)c(O)c1 | inactive
CCNC(=O)NCc1cccc(Cl)c1 | inactive
O=C(O)CCc1nc2ccccc2[nH]1 | inactive
C[N+]1(C)CCC(=C(c2ccccc2)c2ccccc2)CC1 | inactive
OC[C@H]1O[C@@H]2O[C@H]3[C@H](O)[C@@H](O)[C@@H](O[C@H]4[C@H](O)[C@@H](O)[C@@H](O[C@H]5[C@H](O)[C@@H](O)[C@@H](O[C@H]6[C@H](O)[C@@H](O)[C@@H](O[C@H]7[C@H](O)[C@@H](O)[C@@H](O[C@H]8[C@H](O)[C@@H](O)[C@@H](O[C@H]1[C@H](O)[C@H]2O)O[C@@H]8CO)O[C@@H]7CO)O[C@@H]6CO)O[C@@H]5CO)O[C@@H]4CO)O[C@@H]3CO | inactive
CC(C)=CCOc1ccc(/C=C/C(=O)c2ccc(OCC=C(C)C)cc2OCC(=O)O)cc1 | inactive
CN1CCN(C2=Nc3cc(F)ccc3Cc3ccccc32)CC1 | inactive

Test system: TAB113
Assay: as above
Settings: P. falciparum in erythrocytes, SYBR Green DNA, 72 h; series mostly up to 28.7 µM
Procedure, shortened: as §1

Compound | Potency
CCC(CC)(CC(=O)Nc1cccc(/C=C/c2nc(C3CCC3)cs2)c1)C(=O)O | inactive
C#C[C@]1(OC(C)=O)CC[C@H]2[C@@H]3CCC4=C/C(=N/O)CC[C@@H]4[C@H]3CC[C@@]21CC | inactive
Cc1cccc(C)c1NC(=O)CN1CCCCCC1 | inactive
CCOC(=O)Nc1ccc2c(c1)N(C(=O)CCN1CCOCC1)c1ccccc1S2 | inactive
Cc1cc2c(OCC(CNC(C)(C)C)OC(=O)c3ccccc3)cccc2[nH]1 (stereo not drawn) | inactive
CCc1ccc(C(=O)C(C)CN2CCCCC2)cc1 (stereo not drawn) | inactive
CCC(C(=O)OCCOCCN(CC)CC)c1ccccc1 (stereo not drawn) | inactive
CC(=O)NCCCCCC(=O)O | inactive
O=C(NC1CCN(CCc2c[nH]c3ccccc23)CC1)c1ccccc1 | inactive
CCOc1ccccc1OCCN[C@H](C)Cc1ccc(OC)c(S(N)(=O)=O)c1 | inactive
CCN(CC)CCOC(=O)C1(c2ccccc2)CCCC1 | 0.005 µM (active)
CN(C)CCOC(c1ccc(Cl)cc1)c1ccccn1 (stereo not drawn) | inactive
Cc1ncc(CO)c(C=O)c1O | inactive
CC(=O)O[C@H]1C[C@@H]2CC[C@@H]3[C@H](CC[C@@]4(C)[C@H]3C[C@H]([N+]3(C)CCCCC3)[C@@H]4OC(C)=O)[C@@]2(C)C[C@@H]1N1CCCCC1 | inactive
CC[N+](C)(CC)CCOC(=O)C(O)(c1ccccc1)C1CCCCC1 (stereo not drawn) | inactive
CO[C@]12C[C@@H](COC(=O)c3cncc(Br)c3)CN(C)[C@@H]1Cc1cn(C)c3cccc2c13 | inactive
COc1ccc(C(=O)c2ccccc2O)c(O)c1 | inactive
CCNC(=O)NCc1cccc(Cl)c1 | inactive
Cc1ccc2c(Br)cc(Br)c(O)c2n1 | 12.6 µM (active)
O=[N+]([O-])c1cccc(S(=O)(=O)NCCNS(=O)(=O)c2cccc([N+](=O)[O-])c2)c1 | inactive
CC(C)[N+](C)(C)CC(O)COc1cccc2ccccc12 (stereo not drawn) | inactive
C[N+]1(C)CCC(=C(c2ccccc2)c2ccccc2)CC1 | inactive
NCc1ccccc1Sc1ccccc1CO | inactive
OC[C@H]1O[C@@H]2O[C@H]3[C@H](O)[C@@H](O)[C@@H](O[C@H]4[C@H](O)[C@@H](O)[C@@H](O[C@H]5[C@H](O)[C@@H](O)[C@@H](O[C@H]6[C@H](O)[C@@H](O)[C@@H](O[C@H]7[C@H](O)[C@@H](O)[C@@H](O[C@H]8[C@H](O)[C@@H](O)[C@@H](O[C@H]1[C@H](O)[C@H]2O)O[C@@H]8CO)O[C@@H]7CO)O[C@@H]6CO)O[C@@H]5CO)O[C@@H]4CO)O[C@@H]3CO | inactive
